Measured values taken from PubChem BioAssay AID624297 (National Center for Advancing Translational Sciences (NCATS), 2012).
The campaign covered roughly 340,000 compounds. About 6,200 (1.8%) were called active. Another 10% or so got no clear call; they are omitted. What follows is part of a selection rich in actives, with near analogues and random picks from the rest. A call without a number means that no potency is given here. A number with no mark means an inactive call. Calls come from the whole dose curve; as a rule, active = well fitted activation curve with a large enough effect; inconclusive = small, poorly fitted or top-dose-only effect; inactive = no such curve, though single readings can be large or run the other way.

Test: A quantitative high throughput screen for small molecules that induce DNA re-replication in SW480 colon adenocarcinoma cells. Note: nearly all actives have a fitted effect of over 55% in size.
Details: Hoechst DNA content imaging, 48 h; series mostly up to 46.1 µM
Summary of the method: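 First, 250 cells per well were seeded. Next, compound or vehicle (23 nL) was pinned in, plates sat 48 hr at 37 C. Finally Hoechst was added for 40 min before fluorescence scanning.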
Potency is the fitted concentration of half-maximal effect.

Structure (SMILES) | Potency | re-replication activation
CCO[C@@H]1OC(C(N)=O)=C[C@H](c2ccc(Br)cc2)[C@H]1CCCO | inactive | –
CC(C)c1nccn1S(=O)(=O)c1cc([N+](=O)[O-])ccc1Cl | inactive | –
Cc1ccc(S(=O)(=O)/N=C(/Nc2ccc3[nH]c(=O)[nH]c3c2)c2ccccc2)cc1 | inactive | –
COc1ccc(C(C[N+](=O)[O-])n2nc(C)cc2C)cc1 (stereo not given) | 5.8 µM (active) | –
O=C(c1ccc2c(c1)C(=O)N(Cc1ccncc1)C2=O)N1CCN(S(=O)(=O)c2ccc(OC(F)(F)F)cc2)CC1 | inactive | –
CC(C)Sc1nc(N)nc2c1ncn2C1OC(CO)C(O)C1O (stereo not given) | inactive | –
COc1ccc(C(=O)CSc2nc(C)cc(C)n2)cc1[N+](=O)[O-] | inactive | –
N#CCc1ccc(OC(=O)c2cccnc2)cc1 | inactive | –
CC(C)C(=O)N1CCN(c2nc(-c3ccccc3)c3c(c2C#N)CC(C)(C)OC3)CC1 | inactive | –
CC1CCCCC1NC(=O)/C(C#N)=C/C=C/c1ccccc1[N+](=O)[O-] (stereo not given) | 6.51 µM (active) | –
COc1ccc(C(=O)N(C)Cc2ccc(OC)c(OC)c2OC)cc1S(=O)(=O)N1CCOCC1 | inactive | –
COc1ccc(N2C(=O)/C(=C\c3ccco3)N=C2SCC(N)=O)cc1Cl | 18.4 µM (active) | –
Cc1cc(C)nc(N/N=C/c2c(CO)cnc(C)c2O)n1 | 11.6 µM (active) | –
Cc1c(NS(=O)(=O)c2cccc(C(=O)Nc3ccc(SC(F)F)cc3)c2)c(=O)n(-c2ccccc2)n1C | inactive | –
O=C(/C=C/c1cccc(C(F)(F)F)c1)N1CCN(c2ccccn2)CC1 | 4.61 µM (active) | –
Cc1ccc(-n2c(=O)c(C#N)cc3c(=O)n4ccccc4nc32)cc1C | inactive | –
Cc1ccnc(NC(=O)c2ccco2)n1 | inactive | –
O=C(N/N=C/c1cccc(O)c1)c1cc2c(ccc3ccccc32)o1 | inactive | –
Cc1ccc(-c2cc(=O)c3ccc(Cl)cc3[nH]2)cc1 | inactive | –
C#CCOCCOCCOCCNc1nc(N2CCN(C(=O)Cn3cc(CCO)nn3)CC2)nc(N2CCN(C(=O)[C@H](CCCCN)n3cc(CCCC)nn3)CC2)n1 | – | 7.81% [at 9.22 µM]
Cc1ccc(S(=O)(=O)N2CCOCC2)cc1NC(=O)COC(=O)c1cnccn1 | inactive | –
CCOc1ccc2ccccc2c1/C=N/NC(=O)c1c(C)cc(C)[nH]c1=O | 23.1 µM (active) | –

Structure (SMILES) | Potency | re-replication activation
Cc1cccc(NC(=O)C2CCN(S(=O)(=O)c3cccc4cccnc34)CC2)c1 | inactive | –
O=C(c1cnccn1)N1CCN(S(=O)(=O)c2cccc(Cl)c2)CC1 | inactive | –
CC1CN(Cc2ccco2)C(=S)N(c2ccccc2)C1=O (stereo not given) | inactive | –
CC1CCCCC1NCC(=O)Nc1ccccc1C(=O)Nc1ccccc1 (stereo not given) | inactive | –
Cc1nnc(NC(=O)CSc2nccn2-c2cccc(C)c2C)s1 | 8.2 µM (active) | –
COCc1cc(C)nc2sc(C(=O)NC3CCCCC3)c(N)c12 | inactive | –
COc1cccc2c1C(=O)c1c(O)c3c(c(O)c1C2=O)CC(O)(C(C)=NNC(=O)c1ccc(Cl)c(Cl)c1)CC3OC1CC(N)C(O)C(C)O1 (stereo not given) | inactive | –
Cc1cc(C(=O)COc2ccc(Br)cc2F)c(C)n1C1CC1 | inactive | –
Cc1ccccc1NC(=O)c1ccccc1NS(=O)(=O)c1cccc2cccnc12 | inactive | –
CCOC(=O)C(CO)NC(=O)C1(NC(C)=O)CCCC1 (stereo not given) | inactive | –
Cc1cc(Cl)ccc1OCCCC(=O)NCc1ccncc1 | inactive | –
CCOC(=O)N(Cc1ccccc1)C1CC1 | inactive | –
O=C1c2cccc3cc(Br)cc(c23)C(=O)N1Nc1ccccc1 | – | -1.37% [at 9.22 µM]
COc1ccc(OC)c2[nH]c(=O)c(CCNC(=O)C(=O)c3c[nH]c4ccccc34)cc12 | 20.6 µM (active) | –
N#Cc1c(C(F)(F)F)cc(-c2cccs2)nc1N1CCCCC1 | inactive | –
Cc1ccc(NC(=O)Cn2cnc3c(OCc4ccccc4)ncnc32)cc1C | inactive | –
CNN/C(N=Cc1ccc([N+](=O)[O-])s1)=N\S(=O)(=O)c1cc(C)c(Cl)cc1SCc1ccccc1 | inactive | –
CN(C)C(CNC(=O)c1cc2ccccc2o1)c1ccccc1 (stereo not given) | inactive | –
Nc1nc(-c2ccccc2)cc(-c2ccccc2)n1 | inactive | –
C=CC[C@@H](Cc1ccc(F)cc1)C(=O)OC[C@H]1CCCN1C(=O)[C@H](CC=C)CC(=O)N(CCO)Cc1ccccc1 | inactive | –
Cn1nc(-c2ccccc2)c(CSc2cccc(Cl)c2)c1Cl | 16.4 µM (active) | –
Cc1cc(C(=O)Nc2ccccc2N2CCOCC2)c2ccccc2n1 | inactive | –

Structure (SMILES) | Potency | re-replication activation
CCCn1c(=NC(C)=O)c(C(=O)OCC)cc2c(=O)n3ccccc3nc21 | inactive | –
Cc1cn(C2CC(O)C(CO)O2)c(=O)n(CCCc2ccccc2)c1=O (stereo not given) | inactive | –
C=CCN(CC=C)S(=O)(=O)c1ccc(C(=O)Nc2nc3c(s2)CCc2ccccc2-3)cc1 | 14.6 µM (active) | –
O=C(COC(=O)c1ccc([N+](=O)[O-])o1)NC12CC3CC(CC(C3)C1)C2 | inactive | –
COc1ccccc1C1C2=C(COC2=O)Nc2cc3c(cc21)OCO3 (stereo not given) | inactive | –
O=C(Nc1cccc(Cl)c1N1CCOCC1)c1ccc2c(c1)OCCO2 | 2.31 µM (active) | –
Cc1cc(NC(=O)CSCC(=O)NC(C)c2ccccc2)no1 (stereo not given) | inactive | –
COc1cc(OC)c(/C=N/NC(=O)c2ccc([N+](=O)[O-])cc2)cc1Br | inactive | –
C[C@@H]1CN([C@@H](C)CO)C(=O)c2cc(NC(=O)C3CC3)ccc2O[C@H]1CN(C)C | inactive | –
Cc1nnc(OCC(=O)NCCC2=CCCCC2)c2ccccc12 | 16.4 µM (active) | –
CN1CCN(/N=C/c2ccc(-c3ccc([N+](=O)[O-])cc3)o2)CC1 | inactive | –
N#Cc1cc([N+](=O)[O-])ccc1NC(=O)COC(=O)c1cnccn1 | inactive | –
COc1cc2c(cc1OC)CN(C(=O)c1cc(=O)c3ccccc3o1)CC2 | 13 µM (active) | –
Cc1ccc(N2CCN(C3=NC(=O)/C(=C\c4cccs4)S3)CC2)cc1 | inactive | –
CN(C)c1ccc(CSc2ccccc2)cc1 | inactive | –
Cc1ccc(C)c(S(=O)(=O)N(C)c2ccc(OC(=O)C3CCN(C(=O)c4ccc(F)cc4)CC3)cc2)c1 | inactive | –
CCCCNC1(C#N)CCN(Cc2ccccc2)CC1 | inactive | –
O=C(CC(O)(C(F)(F)F)C(F)(F)F)Nc1ccc(Cl)c(Cl)c1 | 14.6 µM (active) | –
C/C(=N\Nc1ccccc1)c1cccs1 | inactive | –
COc1ccccc1N1CCN(C(=O)c2ccc(Cl)c(S(=O)(=O)N3CCCC3)c2)CC1 | inactive | –
CN1CCN(S(=O)(=O)c2ccc(NC(=S)NC(=O)C3CC3)cc2)CC1 | inactive | –
